5 compounds from PubChem BioAssay can be followed below.

Activity calls are given as the source filed them.

Assay [1] in a line: small molecules captured by biotinylated probe aFSTL3 – biochemical, small-molecule microarray, fluorescence 635/667, stem cell growth factor project, primary screen (AID 1064).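 Further: measures binding of the biotinylated anti-FSTL3 antibody to printed compounds.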 The note with it: higher = more signal.
Assay [2] in a line: binders from COS7 lysate, DM2A8 probe, primary screen, torsin A project, cell lysate, small-molecule microarray, fluorescence 635/667 (AID 1065). The note with it: higher = more signal, COS7 lysate expressing mutant human TOR1A.
Assay [3] in a line: small molecules captured by biotinylated probe aFGF2 – biochemical, small-molecule microarray, fluorescence 635/667, stem cell growth factor project, primary screen (AID 1067).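 Further: measures binding of biotinylated aFGF2 protein to printed compounds on slides; z-score merges feature fluorescence and signal-to-noise across triplicate slides.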 The settings on record: higher = more signal.
The nature of assay [4]: small molecules captured by biotinylated probe aFGF10 – biochemical, small-molecule microarray, fluorescence 635/667, stem cell growth factor project, primary screen (AID 1071).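 Further: score merges 667 nm spot intensity and signal to noise from triplicate slides.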 The settings on record: higher = more signal.
In assay [5] the target is Neurogenic locus notch homolog protein 2 (Homo sapiens) (UniProt Q04721). The assay is described as follows: small molecules binding Notch2 protein – biochemical, small-molecule microarray, 635 nm fluorescence, stem cell growth factors, primary screen (AID 1073). The settings on record: higher = more signal.
Sequence of Neurogenic locus notch homolog protein 2 (Homo sapiens) (Q04721 whole entry, looked up, canonical isoform): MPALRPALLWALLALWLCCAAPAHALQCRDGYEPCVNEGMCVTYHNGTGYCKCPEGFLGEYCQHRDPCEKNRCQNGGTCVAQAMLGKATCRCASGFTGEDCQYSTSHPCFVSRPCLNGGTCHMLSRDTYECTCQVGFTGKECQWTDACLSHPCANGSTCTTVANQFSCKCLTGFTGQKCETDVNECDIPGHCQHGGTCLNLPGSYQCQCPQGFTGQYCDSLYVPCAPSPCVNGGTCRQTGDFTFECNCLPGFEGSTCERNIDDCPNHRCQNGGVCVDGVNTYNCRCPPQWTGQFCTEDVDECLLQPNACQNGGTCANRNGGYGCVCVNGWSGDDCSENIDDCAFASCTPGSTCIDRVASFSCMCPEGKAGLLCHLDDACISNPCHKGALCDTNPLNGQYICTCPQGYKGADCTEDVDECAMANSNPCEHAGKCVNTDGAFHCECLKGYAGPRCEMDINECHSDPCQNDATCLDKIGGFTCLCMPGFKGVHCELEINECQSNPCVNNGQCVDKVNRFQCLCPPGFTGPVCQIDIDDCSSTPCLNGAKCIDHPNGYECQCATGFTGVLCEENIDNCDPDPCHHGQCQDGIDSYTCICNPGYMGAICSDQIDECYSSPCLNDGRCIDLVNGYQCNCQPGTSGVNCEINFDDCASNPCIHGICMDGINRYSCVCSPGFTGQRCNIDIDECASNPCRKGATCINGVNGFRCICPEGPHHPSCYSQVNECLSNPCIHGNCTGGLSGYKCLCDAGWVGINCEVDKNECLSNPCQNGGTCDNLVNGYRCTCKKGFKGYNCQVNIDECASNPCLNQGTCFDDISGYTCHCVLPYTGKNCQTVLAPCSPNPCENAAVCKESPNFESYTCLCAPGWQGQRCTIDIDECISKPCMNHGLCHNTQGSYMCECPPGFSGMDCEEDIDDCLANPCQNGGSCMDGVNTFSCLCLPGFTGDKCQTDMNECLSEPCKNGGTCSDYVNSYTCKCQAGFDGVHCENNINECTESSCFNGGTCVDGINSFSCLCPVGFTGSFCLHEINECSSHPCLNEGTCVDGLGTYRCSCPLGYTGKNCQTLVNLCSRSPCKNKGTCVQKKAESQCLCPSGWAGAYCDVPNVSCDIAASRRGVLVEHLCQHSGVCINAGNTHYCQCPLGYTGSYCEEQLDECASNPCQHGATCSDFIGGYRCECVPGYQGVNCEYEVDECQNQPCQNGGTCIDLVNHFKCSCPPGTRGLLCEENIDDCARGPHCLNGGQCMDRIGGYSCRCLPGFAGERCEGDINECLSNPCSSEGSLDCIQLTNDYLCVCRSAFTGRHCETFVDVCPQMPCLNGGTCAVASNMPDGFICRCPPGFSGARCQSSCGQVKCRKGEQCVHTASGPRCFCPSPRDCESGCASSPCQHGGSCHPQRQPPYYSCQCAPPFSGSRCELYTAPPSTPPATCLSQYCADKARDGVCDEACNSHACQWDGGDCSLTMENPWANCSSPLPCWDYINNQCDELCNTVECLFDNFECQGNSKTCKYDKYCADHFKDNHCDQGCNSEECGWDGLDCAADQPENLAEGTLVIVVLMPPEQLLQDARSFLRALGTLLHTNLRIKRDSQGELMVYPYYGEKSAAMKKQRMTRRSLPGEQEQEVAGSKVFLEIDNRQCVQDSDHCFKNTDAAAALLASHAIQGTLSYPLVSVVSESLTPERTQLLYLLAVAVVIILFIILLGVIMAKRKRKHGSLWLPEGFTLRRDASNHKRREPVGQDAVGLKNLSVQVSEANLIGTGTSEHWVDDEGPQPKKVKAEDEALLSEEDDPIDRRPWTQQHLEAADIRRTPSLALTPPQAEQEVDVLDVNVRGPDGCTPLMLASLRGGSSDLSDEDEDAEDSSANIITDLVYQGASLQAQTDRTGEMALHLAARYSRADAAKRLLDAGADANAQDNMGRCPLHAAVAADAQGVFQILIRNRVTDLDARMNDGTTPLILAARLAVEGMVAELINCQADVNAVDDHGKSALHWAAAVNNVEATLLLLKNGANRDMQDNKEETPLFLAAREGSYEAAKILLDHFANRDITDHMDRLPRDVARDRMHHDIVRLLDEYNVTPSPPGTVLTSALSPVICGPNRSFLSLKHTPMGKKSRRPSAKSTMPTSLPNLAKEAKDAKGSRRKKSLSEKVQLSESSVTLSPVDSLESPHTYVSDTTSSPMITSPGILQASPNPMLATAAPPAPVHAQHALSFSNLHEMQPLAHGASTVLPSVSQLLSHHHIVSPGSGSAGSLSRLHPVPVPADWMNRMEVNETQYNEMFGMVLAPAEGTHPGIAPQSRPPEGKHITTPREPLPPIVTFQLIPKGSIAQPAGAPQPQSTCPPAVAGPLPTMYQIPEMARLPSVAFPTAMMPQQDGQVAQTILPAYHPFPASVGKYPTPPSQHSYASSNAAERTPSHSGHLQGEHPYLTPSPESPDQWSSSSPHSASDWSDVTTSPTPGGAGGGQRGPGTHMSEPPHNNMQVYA
Assay [6] concerns the target Pro-neuregulin-1, membrane-bound isoform (Homo sapiens) (UniProt Q02297). Description: small molecules binding neuregulin-1 protein – biochemical, small-molecule microarray, fluorescence 635/667, psychiatric disease protein project, primary screen (AID 1075).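 Further: score combines 667 nm spot fluorescence with signal to noise.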 The settings on record: NRG1 binding, 635 nm fluorescence, higher = more signal.
Assay [7] concerns Neuregulin-1 EGF-like domain. Description: small molecules binding NRG1 EGF domain – biochemical, small-molecule microarray, 635 nm fluorescence, primary screen (AID 1081).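 Further: binding of the protein to compounds printed on small-molecule microarray slides.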 The note with it: higher = more signal.
The nature of assay [8]: FRG1 expression reporter modulators in myotubes – cell-based, C2C12 myotubes, firefly/Renilla luciferase, luminescence, FRG1 inhibition for FSHD, primary screen (AID 1084). The note with it: FRG1 promoter luciferase, higher = more signal, called active from +8 up or from −8 down.
Assay [9] in a line: small molecules captured by biotinylated probe aFST – biochemical, small-molecule microarray, fluorescence 635/667, stem cell growth factor project, primary screen (AID 1086).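 Further: score merges 667 nm fluorescence with signal-to-noise of each printed compound spot.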 The settings on record: higher = more signal.
The nature of assay [10]: binders of probe aHhip on microarray, primary screen, stem cell growth factor project, biochemical, small-molecule microarray, fluorescence 635/667 (AID 1087).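 Further: score merges spot fluorescence at 667nm with spot signal to noise ratio.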 The note with it: higher = more signal.
The test system of assay [11] is PRMT1 (protein arginine N-methyltransferase 1). Description: small molecules binding arginine methyltransferase PRMT1 – biochemical, small-molecule microarray, 635 nm fluorescence, primary screen (AID 1088).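 Further: binding of Prmt1 protein to compounds spotted on small-molecule microarray slides.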 The note with it: higher = more signal.
Assay [12] can be described thus: growth effects on S. cerevisiae YJM789 – YJM789 clinical isolate, OD600, 24 h, basal, primary screen (AID 1089).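 Further: growth of clinical yeast isolate S. cerevisiae YJM 789 seeded 1000 cells per well; test concentration not given here.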 The note with it: higher = more signal, called active from +8 up or from −8 down.
Assay [13] can be described thus: S. pombe growth modifiers, basal conditions – strain 972, OD600, 24 h, no modulator, primary screen (AID 1090).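 Further: basal condition with compound alone and no growth modifier present; test concentration not given here.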 The settings on record: S. pombe 972 growth, higher = more signal, called active from +8 up or from −8 down.
A short description of assay [14]: budding yeast growth modifiers under rapamycin – strain BY4716, OD600, 96 h, primary screen (AID 1091). Further: test concentration not given here. The note with it: S. cerevisiae BY4716 + rapamycin, higher = more signal, called active from +8 up or from −8 down.
The target of assay [15] is Torsin-1A-interacting protein 2 (Homo sapiens) (UniProt Q8NFQ8). Description: small molecules binding lysate-expressed LULL1 – cell lysate, human LULL1 lysate, 635/667 nm fluorescence, primary screen (AID 1092).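 Further: probe is lysate of COS7 cells overexpressing human LULL1; score merges per-feature 667 nm fluorescence with signal-to-noise.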 The note with it: small-molecule microarray, hLULL1 lysate binding, 635 nm fluorescence; higher = more signal.
Assay [16] is described as follows: optical density change of DRC41 E. coli – strain DRC41, OD650, 24 h, E. coli filamentation project, primary screen (AID 1093).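 Further: MC1000 strain lacking acrAB efflux and sulA so SOS filamentation is blocked; test concentration not given here.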 The settings on record: E. coli DRC41 growth, higher = more signal, called active from +8 up or from −8 down.
The nature of assay [17]: probe aLefty2 binding to arrayed compounds – biochemical, biotinylated probe, 635/667 nm fluorescence, primary screen (AID 1094).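 Further: score merges spot fluorescence near 667 nm with spot signal-to-noise ratio.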 The note with it: small-molecule microarray, higher = more signal.
Assay [18] has as its system Noggin (protein binding on small-molecule microarray). The assay is described as follows: small molecules binding Noggin protein – biochemical, 635/667 nm fluorescence, primary screen (AID 1095).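 Further: score merges 667 nm feature fluorescence with signal to noise over triplicate slides.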 The settings on record: 635 nm fluorescence, higher = more signal.
In assay [19] the target is Neurogenic locus notch homolog protein 3 (Homo sapiens) (UniProt Q9UM47). The assay is described as follows: small molecules binding NOTCH3 protein – biochemical, 635/667 nm fluorescence, primary screen (AID 1096). The settings on record: small-molecule microarray, 635 nm fluorescence, higher = more signal.
Sequence of Neurogenic locus notch homolog protein 3 (Homo sapiens) (Q9UM47 whole entry, looked up): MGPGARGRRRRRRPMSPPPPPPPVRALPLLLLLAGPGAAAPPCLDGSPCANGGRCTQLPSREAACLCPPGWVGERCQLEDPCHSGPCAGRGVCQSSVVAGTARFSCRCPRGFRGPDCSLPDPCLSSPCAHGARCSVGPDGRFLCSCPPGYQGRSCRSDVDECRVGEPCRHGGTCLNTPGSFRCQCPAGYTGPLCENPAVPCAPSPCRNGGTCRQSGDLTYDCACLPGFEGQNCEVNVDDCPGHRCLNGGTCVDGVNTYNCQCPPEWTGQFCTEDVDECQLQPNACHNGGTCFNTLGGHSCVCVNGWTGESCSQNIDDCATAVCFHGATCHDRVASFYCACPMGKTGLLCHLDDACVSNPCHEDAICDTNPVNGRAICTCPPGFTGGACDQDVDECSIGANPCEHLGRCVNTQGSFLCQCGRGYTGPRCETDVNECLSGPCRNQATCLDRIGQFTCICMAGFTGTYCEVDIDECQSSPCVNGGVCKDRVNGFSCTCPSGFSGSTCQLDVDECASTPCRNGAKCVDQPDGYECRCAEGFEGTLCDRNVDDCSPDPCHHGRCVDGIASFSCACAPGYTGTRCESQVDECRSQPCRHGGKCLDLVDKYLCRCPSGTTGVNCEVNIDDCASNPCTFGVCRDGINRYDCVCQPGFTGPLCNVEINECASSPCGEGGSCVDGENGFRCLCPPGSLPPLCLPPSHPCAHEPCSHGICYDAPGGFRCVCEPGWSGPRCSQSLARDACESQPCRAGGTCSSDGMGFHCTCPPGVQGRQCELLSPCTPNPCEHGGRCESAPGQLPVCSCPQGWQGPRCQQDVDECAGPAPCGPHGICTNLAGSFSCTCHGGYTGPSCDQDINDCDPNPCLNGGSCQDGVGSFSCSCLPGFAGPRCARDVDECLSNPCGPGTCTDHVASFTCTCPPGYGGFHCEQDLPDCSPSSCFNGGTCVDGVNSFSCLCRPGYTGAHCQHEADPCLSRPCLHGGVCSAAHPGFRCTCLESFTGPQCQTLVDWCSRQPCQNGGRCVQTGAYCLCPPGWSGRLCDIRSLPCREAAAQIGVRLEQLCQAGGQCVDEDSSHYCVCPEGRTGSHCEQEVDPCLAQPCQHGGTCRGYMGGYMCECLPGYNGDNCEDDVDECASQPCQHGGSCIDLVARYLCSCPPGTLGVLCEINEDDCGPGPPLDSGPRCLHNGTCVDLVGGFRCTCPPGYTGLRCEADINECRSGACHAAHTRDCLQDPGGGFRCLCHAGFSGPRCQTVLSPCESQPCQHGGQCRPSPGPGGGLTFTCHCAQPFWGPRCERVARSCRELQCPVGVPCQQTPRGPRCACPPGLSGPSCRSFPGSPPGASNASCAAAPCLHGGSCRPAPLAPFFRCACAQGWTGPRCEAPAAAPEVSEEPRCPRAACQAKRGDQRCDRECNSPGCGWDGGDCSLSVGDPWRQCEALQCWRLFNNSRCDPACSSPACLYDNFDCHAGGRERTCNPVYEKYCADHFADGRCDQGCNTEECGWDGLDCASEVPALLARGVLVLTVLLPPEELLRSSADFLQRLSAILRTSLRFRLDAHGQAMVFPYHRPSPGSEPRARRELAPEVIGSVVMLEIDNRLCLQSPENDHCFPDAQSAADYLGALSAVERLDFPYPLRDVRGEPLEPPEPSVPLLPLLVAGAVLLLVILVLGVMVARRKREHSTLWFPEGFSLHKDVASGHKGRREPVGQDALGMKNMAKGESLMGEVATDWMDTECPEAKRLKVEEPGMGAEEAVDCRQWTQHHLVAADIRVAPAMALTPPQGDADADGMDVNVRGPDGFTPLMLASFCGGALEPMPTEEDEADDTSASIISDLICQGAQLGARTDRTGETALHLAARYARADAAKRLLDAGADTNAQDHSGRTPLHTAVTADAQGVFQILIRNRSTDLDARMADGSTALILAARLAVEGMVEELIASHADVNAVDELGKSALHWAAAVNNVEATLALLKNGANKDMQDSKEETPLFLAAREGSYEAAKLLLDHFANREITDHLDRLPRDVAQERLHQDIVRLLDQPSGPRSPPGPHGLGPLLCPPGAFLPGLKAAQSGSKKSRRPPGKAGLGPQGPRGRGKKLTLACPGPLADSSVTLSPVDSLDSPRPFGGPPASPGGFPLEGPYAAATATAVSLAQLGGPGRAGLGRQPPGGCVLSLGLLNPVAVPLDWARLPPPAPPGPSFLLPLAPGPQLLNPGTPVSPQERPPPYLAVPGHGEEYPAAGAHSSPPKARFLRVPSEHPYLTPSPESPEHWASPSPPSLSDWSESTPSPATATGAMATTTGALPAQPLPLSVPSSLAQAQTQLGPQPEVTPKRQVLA
Assay [20] is described as follows: probe aEGFR binding to arrayed compounds – biochemical, biotinylated probe, 635/667 nm fluorescence, primary screen (AID 1097).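 Further: probe is a biotinylated anti-EGFR antibody binding compounds printed on slides; score combines fluorescence near 667 nm and signal to noise of each spot.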 The settings on record: small-molecule microarray, higher = more signal.

As for `O=C1C2=CC[C@H]3C(=O)N(c4ccc(F)cc4F)C(=O)[C@H]3[C@H]2[C@H](O)[C@@H]2O[C@H]12`, the composite z-score in [1] was -0.598; in [2] it was 0.45; in assay [3], -0.116; in assay [4], 0.37; in assay [5] it was 0.291; in assay [6], -0.0808. Besides, the composite z-score in assay [7] is 0.0508; in assay [9], 1.14; in assay [10], -0.0994; in [11], 0.137; in [15] it was -0.034; in assay [17], -0.124. Besides, the composite z-score in assay [18] is 0.526; in assay [19] it was 0.634; in [20] it was -0.0967. Besides, the z-score was 0.264 (inactive) in assay [8]; -0.892 (inactive) in [12]; 0.151 (inactive) in assay [13]; 0.0688 (inactive) in [14]; 0.601 (inactive) in [16].

In the case of `COC(=O)[C@H](C)NC(=O)CCC1CC(OC(=O)NCCc2ccc(F)cc2)CC2(CCCC(COC(=O)NCCc3ccccc3OC)O2)O1` (stereo not given in full), the composite z-score is -0.93 in assay [1]; -0.328 in [2]; -0.172 in assay [3]; 0.706 in assay [4]; 1.16 in [5]; 0.608 in [6]. In addition, the composite z-score in assay [7] is 0.729; in [9], -0.0835; in assay [10] it was -0.361; in [11], 1.11; in assay [15], 1.16; in [17], -0.0916. Further, the composite z-score in assay [18] was determined as 0.452; in assay [19] it was 1.09; in assay [20], 0.104. Besides, the z-score in assay [8] was -0.0438 (inactive); in [12], 0.522 (inactive); in assay [13], 0.89 (inactive); in assay [14], 0.896 (inactive); in assay [16] it was -0.0328 (inactive).

Take `CO[C@@H]1COC(=O)CC=C[C@H](C)[C@H](OC)COC(=O)[C@@H]2CCCN2C(=O)CC=C[C@H]1C`: the composite z-score in assay [1] was -0.811; in [2], 1.74; in [3], -0.196; in [4], 0.0967; in [5] it was -0.271; in [6], -0.285. The composite z-score in assay [7] was 0.158; in [9], 0.0991; in assay [10], -0.166; in [11], 0.684; in assay [15], -0.722; in assay [17], -0.225. The values for the composite z-score in assay [18], in assay [19] and in assay [20] were 1.78, -0.128 and 0.153, respectively. Further, the z-score in assay [8] is -0.331 (inactive); in [12] it was 0.0396 (inactive); in assay [13], -0.719 (inactive); in assay [14], -0.249 (inactive); in assay [16] it was 0.127 (inactive).

With `CC(=O)OC[C@H]1O[C@H](CCON=C(C)C)C=C[C@@H]1OC(C)=O`, the composite z-score in assay [1] is -0.711; in assay [2], -0.224; in assay [3], -0.116; in assay [4], 0.146; in assay [5], 0.121; in [6], -0.172. In addition, the composite z-score was -0.529 in assay [7]; 0.36 in assay [9]; -0.0645 in assay [10]; 0.0126 in [11]; 0.24 in assay [15]; -0.152 in assay [17]. Further, the composite z-score in [18] was 0.373; in [19] it was 0.0158; in assay [20], -0.0364. Moreover, the z-score in [8] was 0.2 (inactive); in assay [12], 0.765 (inactive); in [13], 0.568 (inactive); in assay [14] it was 0.748 (inactive); in assay [16] it was 0.193 (inactive).

As for `Cc1cc2c(nc1C)CCCCN2CC(O)CN1CCCc2nc(-c3ccc(Br)cc3)ccc21` (stereo not given), the composite z-score in assay [1] was -0.193; in assay [2], 0.514; in assay [3], -0.019; in assay [4], 0.673; in assay [5], 0.513; in assay [6], 0.548. In addition, the composite z-score in [7] was 1.02; in assay [9] it was 0.5; in assay [10], -0.146; in assay [11] it was 0.829; in assay [15], -0.0639; in assay [17], -0.0083. For the same compound, the composite z-score in assay [18] was 0.558; in assay [19] it was 1.11; in assay [20], 0.0122. The z-score in assay [8] was 2.29 (inactive); in assay [12], -0.178 (inactive); in [13], -0.616 (inactive); in [14] it was -0.051 (inactive); in [16] it was 0.353 (inactive).
